Results filed as inconclusive are left out. Calls of active or inactive are those of the source. Unless noted, calls follow the shape of the dose curve; as a rule, active = well fitted curve in the direction sought with a large enough effect in the repeat runs; inconclusive = weak or mixed curves; inactive = flat fitted curve, though single readings scatter.
What was measured:
[1] = qHTS assay to test for compound auto fluorescence at 535 nm (green) in HEK293 cells (AID 720680)
[2] = qHTS assay to test for compound auto fluorescence at 535 nm (green) in HEK293 cell free culture (AID 720682)
In short: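 Intrinsic compound fluorescence is measured in culture medium containing 10% FBS, with excitation at 485 nm and detection at 535 nm, referenced to fluorescein.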

[3] = qHTS assay to test for compound auto fluorescence at 590 nm (red) in HEK293 cell free culture (AID 720683)
In short: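 Red-channel autofluorescence of compounds in culture medium (DMEM, 10% FBS), no cells, measured at 540/590 nm. Rose Bengal sodium is the reference fluorophore for equivalence.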

[4] = qHTS assay to test for compound auto fluorescence at 590 nm (red) in HepG2 cell free culture (AID 720684)
In short: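 Plate contents were MEM with 10% FBS plus test compound or DMSO, no cells. Fluorescence was recorded with 540 nm excitation and 590 nm emission.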

[5] = qHTS assay to test for compound auto fluorescence at 460 nm (blue) in HepG2 cell free culture (AID 720685); also: potency is read from the fitted curve at half-maximal effect
In short: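 Compound (23 nL) or DMSO pinned into cell-free MEM with 10% FBS; blue fluorescence read at 405/460 nm excitation/emission, expressed as auto-fluorescence equivalency to triamterene.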

[6] = qHTS assay to test for compound auto fluorescence at 535 nm (green) in HepG2 cell free culture (AID 720686)
[7] = qHTS assay to test for compound auto fluorescence at 460 nm (blue) in HepG2 cells (AID 720687)
In short: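 Blue-channel autofluorescence (Ex/Em 405/460 nm, triamterene-equivalent) was measured after 1 hr compound exposure at 37 C, 5% CO2. Cells were HepG2, plated overnight at 37 C in MEM plus 10% FBS.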

[8] = target: Glucocorticoid receptor (Homo sapiens) (UniProt P04150); test: qHTS assay to identify small molecule agonists of the glucocorticoid receptor (GR) signaling pathway (AID 720691; active = well fitted activation curve with a large enough effect in the signal ratio in the repeat runs, not every such curve was filed as active; the % refers to the signal ratio; also: potency is read from the fitted curve at half-maximal effect)
Chain of Glucocorticoid receptor (Homo sapiens) (P04150 whole entry, looked up): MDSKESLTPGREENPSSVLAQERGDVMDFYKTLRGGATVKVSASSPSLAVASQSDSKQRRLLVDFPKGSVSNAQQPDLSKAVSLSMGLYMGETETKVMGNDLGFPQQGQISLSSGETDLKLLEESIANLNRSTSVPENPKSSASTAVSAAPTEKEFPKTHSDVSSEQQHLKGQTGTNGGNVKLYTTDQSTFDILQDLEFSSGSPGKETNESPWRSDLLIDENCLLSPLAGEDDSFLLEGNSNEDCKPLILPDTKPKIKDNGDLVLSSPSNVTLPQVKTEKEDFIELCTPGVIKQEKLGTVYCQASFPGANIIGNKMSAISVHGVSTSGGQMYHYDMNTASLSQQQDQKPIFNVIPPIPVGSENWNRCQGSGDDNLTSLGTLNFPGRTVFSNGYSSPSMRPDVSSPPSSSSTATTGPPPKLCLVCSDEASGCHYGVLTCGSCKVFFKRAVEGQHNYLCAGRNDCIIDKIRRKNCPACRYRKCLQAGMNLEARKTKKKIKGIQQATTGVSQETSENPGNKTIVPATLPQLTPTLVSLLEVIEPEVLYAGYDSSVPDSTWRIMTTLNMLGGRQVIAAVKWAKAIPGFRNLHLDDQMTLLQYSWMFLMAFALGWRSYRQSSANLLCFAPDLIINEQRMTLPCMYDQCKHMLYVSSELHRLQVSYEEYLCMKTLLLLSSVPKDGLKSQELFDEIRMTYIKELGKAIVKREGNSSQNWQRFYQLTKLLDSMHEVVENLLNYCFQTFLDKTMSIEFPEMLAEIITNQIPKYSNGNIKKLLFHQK
In short: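 Beta-lactamase reporter activity, read as fluorescence intensity, was measured in GR-bla HeLa cells exposed to compounds for 18 h at 37 C and then loaded with LiveBLAzer B/G FRET substrate for 2 h at room temperature.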

[9] = target: Glucocorticoid receptor (Homo sapiens) (UniProt P04150); test: qHTS assay to identify small molecule antagonists of the glucocorticoid receptor (GR) signaling pathway (AID 720692; active = well fitted inhibition curve with a large enough effect in the signal ratio in the repeat runs, not every such curve was filed as active; the % refers to the signal ratio; also: potency is read from the fitted curve at half-maximal effect)
In short: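 Fluorescence from cleaved LiveBLAzer B/G FRET substrate reports GRE-driven beta-lactamase in HeLa cells; compounds are tested against 5 nM dexamethasone (final) over 18 h at 37 C, substrate incubation 2 h at room temperature.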

[10] = qHTS assay to test for compound auto fluorescence at 460 nm (blue) in HEK293 cell free culture (AID 720681)
In short: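 Blue fluorescence (Ex 405/Em 460 nm, triamterene-equivalent) was read immediately after pin transfer of compound or DMSO into medium (DMEM, 10% FBS) without cells.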
% is scaled to controls: 0 for no effect and ±100 for the full control effect; tags tell the direction and shape of the fitted curve or compound fluorescence and quenching.

O=[N+]([O-])c1ccc(Oc2ccc(C(F)(F)F)cc2[N+](=O)[O-])cc1
inactive: outcome [1] | outcome [2] | outcome [3] | outcome [4] | Potency [5] | outcome [6] | Potency [7] | Potency [8]

CC1(C)CN=C(NN=C(/C=C/c2ccc(C(F)(F)F)cc2)/C=C/c2ccc(C(F)(F)F)cc2)NC1
inactive: outcome [1] | outcome [2] | outcome [3] | outcome [4] | Potency [5] | Potency [7]

CCC(C)c1cc([N+](=O)[O-])cc([N+](=O)[O-])c1OC(=O)C=C(C)C (configuration not stated)
inactive: outcome [1] | outcome [2] | outcome [3] | outcome [4] | Potency [5] | outcome [6] | Potency [7] | Potency [8]
active: Potency [9] 19.5 µM

Nc1ccc(Cc2ccc(N)c(Cl)c2)cc1Cl
active: Potency [9] 42.2 µM
inactive: outcome [1] | outcome [2] | outcome [3] | outcome [4] | Potency [5] | Potency [7] | Potency [8]

CCCCCCCCCCCCCN1CC(C)OC(C)C1 (configuration not stated)
inactive: outcome [1] | outcome [2] | outcome [3] | outcome [4] | Potency [5] | outcome [6] | Potency [7] | Potency [8] | Potency [9]

CCC[CH2][Sn]([CH2]CCC)([CH2]CCC)[O]C(=O)c1ccccc1
inactive: outcome [1] | outcome [2] | outcome [3] | outcome [4] | Potency [5] | outcome [6] | Potency [7]

Clc1ccc(CO/N=C(\Cn2ccnc2)c2ccc(Cl)cc2Cl)c(Cl)c1
inactive: Potency [10] | outcome [2] | outcome [3] | outcome [4] | Potency [5] | outcome [6] | Potency [7]

ClC1=C(Cl)[C@]2(Cl)[C@H]3[C@H]([C@H]4C=C[C@H]3C4)[C@@]1(Cl)C2(Cl)Cl
inactive: outcome [1] | outcome [2] | outcome [3] | outcome [4] | Potency [5] | outcome [6] | Potency [7] | Potency [8]
active: Potency [9] 49 µM

CCN
inactive: outcome [1] | Potency [10] | outcome [3] | outcome [4] | Potency [5] | Potency [7] | Potency [8]

CCC(C)(C)C(=O)OC1=C(c2ccc(Cl)cc2Cl)C(=O)OC12CCCCC2
inactive: outcome [1] | Potency [10] | outcome [3] | outcome [4] | Potency [5] | Potency [7] | Potency [8]

CCCCCCCCc1ccc(O)cc1
inactive: outcome [1] | outcome [2] | outcome [3] | outcome [4] | Potency [5] | outcome [6] | Potency [7] | Potency [8]

N#CCCSCCC#N
inactive: outcome [1] | outcome [2] | outcome [3] | outcome [4] | Potency [5] | outcome [6] | Potency [7] | Potency [8] | Potency [9]

CCc1nn(C)c(C(=O)NCc2ccc(C(C)(C)C)cc2)c1Cl
inactive: Potency [10] | outcome [2] | outcome [3] | outcome [4] | Potency [5] | outcome [6] | Potency [7]

CC(C)(C)c1ccc(CSc2cnn(C(C)(C)C)c(=O)c2Cl)cc1
inactive: outcome [1] | outcome [3] | outcome [4] | Potency [5] | outcome [6] | Potency [7] | Potency [8]

CN(C)C(=S)[S-].CN(C)C(=S)[S-].[Cu+2]
inactive: fluorescence, % of fluorescein [1] -0.0159% [at 18.6 µM] | activity change [2] 0.0031% [at 18.6 µM] | fluorescence, % of fluorescent control [3] 0.0139% [at 18.6 µM] | fluorescence, % of Rose Bengal [4] 0.0949% [at 18.6 µM] | fluorescence, % of fluorescent control [5] -0.0974% [at 18.6 µM] | fluorescence, % of fluorescein control [6] 0.0404% [at 18.6 µM] | fluorescence, % of fluorescent control [7] 0.125% [at 18.6 µM]

O=C(O)C1C2CCC(O2)C1C(=O)O (configuration not stated)
inactive: outcome [1] | outcome [2] | outcome [3] | outcome [4] | Potency [5] | outcome [6] | Potency [7] | Potency [8] | Potency [9]

ClCc1ccc(Cl)cc1Cl
inactive: outcome [1] | outcome [3] | outcome [4] | Potency [5] | outcome [6] | Potency [7] | Potency [8] | Potency [9]

CC(C)(C)C(O)/C(=C\c1ccc(Cl)cc1Cl)n1cncn1 (configuration not stated)
inactive: outcome [1] | outcome [2] | outcome [3] | outcome [4] | Potency [5] | outcome [6] | Potency [7] | Potency [8]
active: Potency [9] 59.3 µM

O=C(NC(=O)c1c(F)cccc1F)Nc1cc(Cl)c(OC(F)(F)C(F)F)c(Cl)c1
inactive: outcome [1] | outcome [2] | outcome [3] | outcome [4] | Potency [5] | outcome [6] | Potency [7] | Potency [9]

CCOP(=O)(NC(C)C)Oc1ccc(SC)c(C)c1 (configuration not stated)
inactive: outcome [1] | outcome [2] | outcome [3] | outcome [4] | Potency [5] | outcome [6] | Potency [7] | Potency [8]

CN(C)S(=O)(=O)N(SC(F)(Cl)Cl)c1ccccc1
inactive: outcome [1] | outcome [2] | outcome [3] | outcome [4] | Potency [5] | outcome [6] | Potency [7]

CCCCOCN(C(=O)CCl)c1c(CC)cccc1CC
active: Potency [9] 21.9 µM
inactive: outcome [1] | outcome [2] | outcome [3] | outcome [4] | Potency [5] | outcome [6] | Potency [7] | Potency [8]

CCCN(CCC)CCc1c[nH]c2ccccc12
inactive: outcome [1] | outcome [3] | outcome [4] | Potency [5] | outcome [6] | Potency [7] | Potency [8] | Potency [9]

CN(C)C1CSSSC1
inactive: outcome [1] | Potency [10] | outcome [3] | outcome [4] | Potency [5] | Potency [7] | Potency [8]

O=C(CCl)C(Cl)Cl
inactive: outcome [1] | outcome [2] | outcome [3] | outcome [4] | Potency [5] | outcome [6] | Potency [7]
active: Potency [9] 35 µM

N#CC(Cl)Cl
inactive: outcome [1] | outcome [2] | outcome [3] | outcome [4] | Potency [5] | outcome [6] | Potency [7]

CCCCCCCCCCCCCC[P+](CCCCCC)(CCCCCC)CCCCCC (tested in a mixture with another compound)
inactive: outcome [1] | outcome [2] | outcome [3] | outcome [4] | Potency [5] | outcome [6] | Potency [7]

Cc1cc(N=Nc2ccccc2C)ccc1N
inactive: outcome [1] | outcome [2] | outcome [3] | outcome [4] | Potency [5] | outcome [6] | Potency [7] | Potency [8]

CCOC(=O)C1(c2ccccc2)CCN(CCC(C#N)(c2ccccc2)c2ccccc2)CC1
active: Potency [8] 60 µM
inactive: outcome [1] | Potency [10] | outcome [3] | outcome [4] | Potency [5] | Potency [7]

Fc1cccc(Cl)c1CCl
inactive: outcome [1] | outcome [2] | outcome [3] | outcome [4] | Potency [5] | outcome [6] | Potency [7] | Potency [8]

C[C@]12Cc3nonc3C[C@@H]1CC[C@@H]1[C@@H]2CC[C@@]2(C)[C@H]1CC[C@]2(C)O
active: Potency [9] 7.56 µM
inactive: Potency [10] | outcome [2] | outcome [3] | outcome [4] | Potency [5] | outcome [6] | Potency [7]

c1ccc2cc3c(cc2c1)-c1cccc2cccc-3c12
inactive: outcome [3] | outcome [4] | outcome [6]
active: Potency [5] 1.41 µM [fluorescent]

CCCCCCCCCC[N+](C)(C)CCCCCCCCCC
inactive: Potency [10] | outcome [2] | outcome [3] | outcome [4] | Potency [5] | outcome [6] | Potency [7]

— PubChem BioAssay (Tox21)
